Read-out in experiment [1]: C-C motif chemokine 2 (Homo sapiens) (UniProt P13500)
Briefly: BSK_KF3CT_MCP1: BioMAP Diversity Plus: KF3CT Assay for Monocyte Chemoattractant Protein 1 (MCP1/CCL2) Biomarker Activity (AID 2283073). Particulars: primary human keratinocytes with fibroblasts; actives raise or lower the signal. In outline:
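KF3CT skin co-culture (keratinocytes/foreskin fibroblasts), 24 h post-dose; MCP-1 by ELISA; gain/loss of signal fit bidirectionally vs DMSO baseline.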

Read-out in experiment [2]: urokinase plasminogen activator (uPA), PLAU (gene 5328)
Briefly: BSK_KF3CT_uPA: BioMAP Diversity Plus: KF3CT Assay for urokinase plasminogen activator (uPA) Biomarker Activity (AID 2283075). Particulars: primary human keratinocytes with fibroblasts; actives raise or lower the signal. In a few lines: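 Primary human keratinocyte/foreskin fibroblast co-culture exposed to chemical; uPA measured by ELISA at 24 h. Bidirectional fit versus DMSO, with parallel SRB total-protein staining for cytotoxicity.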

Read-out in experiment [3]: CD40, CD40 (gene 958)
Briefly: BSK_LPS_CD40: BioMAP Diversity Plus: LPS Assay for CD40 Biomarker Activity (AID 2283076). Particulars: primary human HUVEC with PBMC; actives raise or lower the signal. In a few lines:
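ELISA readout of CD40 in HUVEC/PBMC co-culture (BSK_LPS system), 24 h post-dosing; bidirectional curve fit, DMSO baseline; parallel SRB total-protein staining for cytotoxicity.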

Read-out in experiment [4]: E-selectin (Homo sapiens) (UniProt P16581)
Briefly: BSK_LPS_Eselectin: BioMAP Diversity Plus: LPS Assay for Eselectin Biomarker Activity (AID 2283077). Particulars: primary human HUVEC with PBMC; actives raise or lower the signal. In a few lines:
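ELISA readout of E-selectin, 24 h post-dose, HUVEC + PBMC co-culture (LPS system). Gain or loss of signal vs DMSO baseline, bidirectional fit.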

Read-out in experiment [5]: Interleukin-8 (IL8), CXCL8 (gene 3576)
Briefly: BSK_LPS_IL8: BioMAP Diversity Plus: LPS Assay for Interleukin-8 (IL8) Biomarker Activity (AID 2283078). As to conditions: primary human HUVEC with PBMC; actives raise or lower the signal. In a few lines: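 HUVEC + PBMC co-culture, LPS-activated; test chemicals dosed, IL-8 read by ELISA at 24 h. Bidirectional curve fit vs DMSO baseline (gain or loss of signal).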

The nature of experiment [6]: BSK_LPS_SRB: Viability Assessment in the BioMAP Diversity Plus: LPS Assay (AID 2283079).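 Note: total protein by sulforhodamine B absorbance as a cytotoxicity measure; measured one day after compound addition; fitted in both directions against DMSO so loss or gain of signal counts.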 As to conditions: primary human HUVEC with PBMC. In a few lines:
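HUVEC + PBMC co-culture, LPS-stimulated; compound 24 h. 10% TCA fix, 0.1% SRB stain, A560. Bidirectional fit vs DMSO.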

Read-out in experiment [7]: Interleukin-1 alpha (IL1a), IL1A (gene 3552)
Briefly: BSK_LPS_IL1a: BioMAP Diversity Plus: LPS Assay for Interleukin-1 alpha (IL1a) Biomarker Activity (AID 2283080). Particulars: primary human HUVEC with PBMC; actives raise or lower the signal. In a few lines:
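HUVEC/PBMC co-culture, LPS system; 24 h after dosing; IL-1a by ELISA; gain or loss of signal fitted bidirectionally vs DMSO baseline.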

Read-out in experiment [8]: Monocyte Chemoattractant Protein-1 (MCP1), CCL2 (gene 6347)
Briefly: BSK_LPS_MCP1: BioMAP Diversity Plus: LPS Assay for Monocyte Chemoattractant Protein-1 (MCP1) Biomarker Activity (AID 2283081).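 For AC50: secreted MCP-1 protein quantified by ELISA in culture supernatant.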 As to conditions: primary human HUVEC with PBMC; actives raise or lower the signal. In outline: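 ELISA read-out of MCP-1 after 24 h chemical dosing of a human umbilical vein endothelial cell/peripheral blood mononuclear cell co-culture stimulated with LPS. Gain or loss of signal fitted relative to DMSO controls.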

Experiment [9] can be described thus: BSK_LPS_PGE2: BioMAP Diversity Plus: LPS Assay for Prostaglandin E2 (PGE2) Biomarker Activity (AID 2283082).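 For AC50: secreted prostaglandin E2 measured by ELISA in LPS-stimulated co-culture.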 As to conditions: primary human HUVEC with PBMC; actives raise or lower the signal. In a few lines:
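Endpoint derived from bidirectional curve fitting versus DMSO of ELISA-measured PGE2 in LPS-stimulated human primary vascular co-culture (HUVEC with PBMC) harvested at 24 h.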

Read-out in experiment [10]: Macrophage colony-stimulating factor (MCSF), CSF1 (gene 1435)
Briefly: BSK_LPS_MCSF: BioMAP Diversity Plus: LPS Assay for Macrophage colony-stimulating factor (MCSF) Biomarker Activity (AID 2283083). As to conditions: primary human HUVEC with PBMC; actives raise or lower the signal. In a few lines:
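HUVEC + PBMC co-culture (human primary), 24 h post-dose; M-CSF by ELISA; gain/loss of signal fitted bidirectionally vs DMSO baseline.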

Read-out in experiment [11]: Tissue Factor, F3 (gene 2152)
Briefly: BSK_LPS_TissueFactor: BioMAP Diversity Plus: LPS Assay for Tissue Factor Biomarker Activity (AID 2283084). Particulars: primary human HUVEC with PBMC; actives raise or lower the signal. In a few lines: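 HUVEC/PBMC co-culture, LPS-activated; CD142 ELISA read 24 h post-dose; bidirectional curve fit vs DMSO negative control.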

Read-out in experiment [12]: Tumor necrosis factor (Homo sapiens) (UniProt P01375)
Briefly: BSK_LPS_TNFa: BioMAP Diversity Plus: LPS Assay for Tumour Necrosis Factor alpha (TNFa) Biomarker Activity (AID 2283085). Particulars: primary human HUVEC with PBMC; actives raise or lower the signal. In outline: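 Primary human vascular co-culture of HUVEC and PBMC; TNFa ELISA 24 h after treatment, analysed as increase or decrease relative to DMSO control.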

Read-out in experiment [13]: Vascular cell adhesion molecule 1 (VCAM1), VCAM1 (gene 7412)
Briefly: BSK_LPS_VCAM1: BioMAP Diversity Plus: LPS Assay for Vascular cell adhesion molecule 1 (VCAM1) Biomarker Activity (AID 2283086). Particulars: primary human HUVEC with PBMC; actives raise or lower the signal. In a few lines: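 Primary human vascular co-culture (umbilical vein endothelium plus PBMC) stimulated with LPS received chemical; 24 h later VCAM-1 was read by ELISA. Overt cytotoxicity was assessed by sulforhodamine B staining of parallel cultures at the same time point.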

Read-out in another experiment: CD38, CD38 (gene 952)
Briefly: BSK_SAg_CD38: BioMAP Diversity Plus: SAg Assay for CD38 Biomarker Activity (AID 2283087). As to conditions: primary human HUVEC with PBMC; actives raise or lower the signal. In outline:
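Fluorescence ELISA of cell-surface CD38 served as the read-out, with either increase or decrease fitted against DMSO controls. Cells were a human umbilical vein endothelium plus PBMC co-culture under SEB/TSST-1 stimulation, measured 24 h after dosing.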

Read-out in experiment [14]: CD40, CD40 (gene 958)
Briefly: BSK_SAg_CD40: BioMAP Diversity Plus: SAg Assay for CD40 Biomarker Activity (AID 2283088). Particulars: primary human HUVEC with PBMC; actives raise or lower the signal. In a few lines: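 HUVEC/PBMC co-culture, 24 h post-dose; CD40 by ELISA, fluorescence intensity; bidirectional fit vs DMSO negative control.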

Read-out in another experiment: CD69, CD69 (gene 969)
Briefly: BSK_SAg_CD69: BioMAP Diversity Plus: SAg Assay for CD69 Biomarker Activity (AID 2283089). As to conditions: primary human HUVEC with PBMC; actives raise or lower the signal. In outline:
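Endothelial/PBMC co-culture; chemical added; 24 h incubation; CD69 ELISA with fluorescence detection; bidirectional fit vs DMSO.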

Read-out in experiment [15]: Monocyte Chemoattractant Protein-1 (MCP1), CCL2 (gene 6347)
Briefly: BSK_SAg_MCP1: BioMAP Diversity Plus: SAg Assay for Monocyte Chemoattractant Protein-1 (MCP1) Biomarker Activity (AID 2283090). Particulars: primary human HUVEC with PBMC; actives raise or lower the signal. In a few lines:
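MCP-1 levels in the endothelial–PBMC SAg co-culture were quantified by ELISA at 24 h post-dosing; both increases and decreases versus DMSO scored. Cytotoxicity monitored by SRB total protein in parallel cultures.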

Read-out in experiment [16]: E-selectin (Homo sapiens) (UniProt P16581)
Briefly: BSK_SAg_Eselectin: BioMAP Diversity Plus: SAg Assay for Eselectin Biomarker Activity (AID 2283091). Particulars: primary human HUVEC with PBMC; actives raise or lower the signal. In a few lines:
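E-selectin ELISA readout at 24 h post-dosing in human umbilical vein endothelial cell/PBMC co-culture; gain or loss of signal fitted relative to DMSO baseline.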

Read-out in experiment [17]: Monokine induced gamma interferon (MIG), CXCL9 (gene 4283)
Briefly: BSK_SAg_MIG: BioMAP Diversity Plus: SAg Assay for Monokine induced gamma interferon (MIG) Biomarker Activity (AID 2283092). As to conditions: primary human HUVEC with PBMC; actives raise or lower the signal. In outline: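 Measures CXCL9 protein by ELISA in a human vascular primary-cell co-culture (umbilical vein endothelium with PBMC) 24 h after chemical addition. Activity is scored up or down from the DMSO control.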

What is called AC50 is the concentration at which the activity in the assay is half-maximal.

Active and inactive are the calls of the source. Rule for the calls: active = hit-call score of the fitted dose curve at least 0.9, where 1 is the maximum; inactive = score below 0.9.

Sequence of E-selectin (Homo sapiens) (P16581 whole entry, looked up): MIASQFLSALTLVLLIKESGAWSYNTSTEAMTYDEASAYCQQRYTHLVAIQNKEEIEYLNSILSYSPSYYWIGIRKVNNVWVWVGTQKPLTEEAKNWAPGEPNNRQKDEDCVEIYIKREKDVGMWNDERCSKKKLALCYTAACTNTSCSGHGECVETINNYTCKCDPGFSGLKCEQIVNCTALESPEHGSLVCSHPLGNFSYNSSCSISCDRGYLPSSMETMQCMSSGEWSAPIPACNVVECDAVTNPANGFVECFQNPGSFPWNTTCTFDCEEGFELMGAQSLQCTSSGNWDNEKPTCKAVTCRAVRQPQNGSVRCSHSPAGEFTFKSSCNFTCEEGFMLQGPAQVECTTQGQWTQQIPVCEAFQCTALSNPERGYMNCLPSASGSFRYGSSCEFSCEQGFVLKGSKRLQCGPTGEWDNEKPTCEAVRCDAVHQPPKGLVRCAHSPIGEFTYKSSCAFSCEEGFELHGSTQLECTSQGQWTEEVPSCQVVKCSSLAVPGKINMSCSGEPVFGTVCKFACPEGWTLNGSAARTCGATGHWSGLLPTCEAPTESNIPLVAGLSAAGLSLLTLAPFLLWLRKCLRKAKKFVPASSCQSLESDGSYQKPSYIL
Sequence of Tumor necrosis factor (Homo sapiens) (P01375 whole entry, looked up): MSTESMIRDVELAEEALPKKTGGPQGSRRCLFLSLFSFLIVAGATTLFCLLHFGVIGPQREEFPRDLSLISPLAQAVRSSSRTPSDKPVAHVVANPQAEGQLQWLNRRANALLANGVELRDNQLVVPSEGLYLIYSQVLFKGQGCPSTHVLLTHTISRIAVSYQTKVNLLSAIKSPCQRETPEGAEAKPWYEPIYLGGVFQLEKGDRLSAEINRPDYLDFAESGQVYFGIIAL

Turning to `O=[N+]([O-])c1cccc2ccccc12`, the outcome in experiment [1] was “inactive”; in experiment [2], “inactive”; in the experiment with CD40, CD40 (gene 958) [3], “inactive”; in experiment [4] it was “inactive”; in experiment [5], “inactive”; in experiment [6], “inactive”. Also, the result in experiment [7], in [8], in experiment [9], in experiment [10], in experiment [11] and in [12] was inactive. Besides, the outcome in [13] was “inactive”; with CD38, CD38 (gene 952), “inactive”; with CD40, CD40 (gene 958) [14], “inactive”; in the experiment with CD69, CD69 (gene 969), “inactive”; in experiment [15], “inactive”; in experiment [16] it was “inactive”. In experiment [17], the result was inactive.

Turning to `CCOP(=O)(OCC)SCCSCC`, the outcome is “inactive” in experiment [1]; “inactive” in [2]; “inactive” with CD40, CD40 (gene 958) [3]; “inactive” in experiment [4]; “inactive” in experiment [5]; “inactive” in [6]. The result in experiment [7], in experiment [8], in experiment [9], in experiment [10], in experiment [11] and in experiment [13] was inactive. For the same compound, the outcome was “inactive” in the experiment with CD38, CD38 (gene 952); “inactive” in the experiment with CD40, CD40 (gene 958) [14]; “inactive” with CD69, CD69 (gene 969); “inactive” in experiment [15]; “inactive” in experiment [16]; “inactive” in [17].

Regarding `Cc1ccc2nc3sc(=O)sc3nc2c1`, the outcome in experiment [1] was “inactive”; in experiment [2], “inactive”; in experiment [5], “inactive”; in experiment [10], “inactive”; in experiment [11] it was “inactive”; with CD69, CD69 (gene 969), “inactive”. In addition, the result in [15] and in experiment [17] was inactive. Besides, the AC50 in the experiment with CD40, CD40 (gene 958) [3] is 4.27 µM (active); in [4], 8.18 µM (active); in experiment [6], 3.67 µM (active); in experiment [7] it was 7.83 µM (active); in experiment [8] it was 6.93 µM (active); in experiment [9], 1.2 µM (active). For the same compound, the AC50 was 7.61 µM (active) in experiment [13]; 6.68 µM (active) with CD38, CD38 (gene 952); 6.41 µM (active) in the experiment with CD40, CD40 (gene 958) [14]; 8.11 µM (active) in experiment [16].

On to `O=C(O)C1(c2ccc3c(c2)OC[C@H](Cc2ccc(-c4ccccc4)cc2)[C@H]3O)CCCC1`, for which the AC50 in experiment [1] was 13.6 µM (active); in experiment [2], 28.6 µM (active); in the experiment with CD40, CD40 (gene 958) [3], 20 µM (active); in experiment [13], 20 µM (active); with CD38, CD38 (gene 952), 23.3 µM (active); in the experiment with CD40, CD40 (gene 958) [14], 20 µM (active). Also, the AC50 in experiment [15] was 20 µM (active); in experiment [16] it was 14.1 µM (active). Besides, the result in experiment [4], in experiment [5], in [6], in experiment [7], in [8] and in experiment [9] was inactive. Further, the outcome in experiment [10] is “inactive”; in [11], “inactive”; in experiment [12], “inactive”; in the experiment with CD69, CD69 (gene 969) it was “inactive”; in experiment [17] it was “inactive”.

The record behind these values is PubChem BioAssay (EPA / NIEHS).
